High-throughput results (PubChem BioAssay)
dFosB act: mouse delta FosB homodimer activation. purified delta FosB, TAMRA-CDK5 oligo fluorescence polarization; percent of positive-control signal above neutral wells. activation, % at 25 µM. actives 0.99% (n = 340,000);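 active = mean activation above about 17%, with every replicate also reaching it, limit read from the data, passing the limit was not always enough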
Target sequence (P13346 whole entry, looked up): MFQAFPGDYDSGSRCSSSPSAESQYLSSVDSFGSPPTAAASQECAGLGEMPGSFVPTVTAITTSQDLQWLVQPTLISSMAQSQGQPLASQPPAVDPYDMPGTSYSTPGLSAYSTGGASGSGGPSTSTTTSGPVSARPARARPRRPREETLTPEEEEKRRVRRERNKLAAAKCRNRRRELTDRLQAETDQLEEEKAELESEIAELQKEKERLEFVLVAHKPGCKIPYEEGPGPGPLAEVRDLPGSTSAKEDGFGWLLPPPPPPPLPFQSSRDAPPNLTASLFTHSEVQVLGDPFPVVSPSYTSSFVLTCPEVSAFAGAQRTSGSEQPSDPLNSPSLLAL
PvdQ acylase: blocks Pseudomonas aeruginosa PvdQ acylase activity; purified PvdQ acylase, fluorescence plate reader; inhibition, % at 10 µM; AID 488965; actives 0.063% (n = 340,000); in the data active = inhibition above about 30%, passing the limit was not always enough;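 also: 0% = vehicle neutral wells and 100% = reference inhibitor wells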
FGF22 binding: shifts melting point of recombinant human FGF22. AID 651658. activity (Tm shift, normalised), % at 9.99 µM. recombinant FGF22 thermal shift, SYPRO orange fluorescence; percent of sucrose octasulfate shift, DMSO zero. actives 1.5% (n = 340,000);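 active = mean Tm shift, scaled 0 neutral to 100 positive control, at about 1.3% or above, every replicate too, limit read from the data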
Target sequence (Q9HCT0 whole entry, looked up): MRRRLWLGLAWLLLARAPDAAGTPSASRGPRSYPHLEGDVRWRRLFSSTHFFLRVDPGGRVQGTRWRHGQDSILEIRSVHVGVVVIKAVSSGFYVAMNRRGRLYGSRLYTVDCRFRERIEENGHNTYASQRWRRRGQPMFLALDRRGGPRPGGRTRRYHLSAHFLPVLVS
PglD inh: inhibitors of Campylobacter jejuni PglD acetyltransferase. inhibition, % at 12.5 µM. actives 0.098% (n = 360,000). purified PglD enzyme, DTNB colorimetric CoA detection; in the data active = inhibition above about 16%, passing the limit was not always enough
CDK5 inh: inhibitors of human CDK5/p35 kinase; Q00535+Q15078; Recombinant CDK5/p35, ADP-Glo luminescence, 60 min; inhibition, % at 10 µM; actives 0.01% (n = 330,000);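 active = highest replicate inhibition of at least 50% and at least 75% of replicates reaching 50%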;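 also: plate controls were DMSO neutral control for no effect and GW8510 at 10 µM for full effect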
SIRT5 block: inhibitors of human sirtuin-5 desuccinylase; actives 1.1% (n = 330,000); inhibition, % at 15 µM; Purified SirT5, succinyl-peptide AMC, trypsin-coupled fluorescence; Q9NXA8; in the data active = inhibition above about 15%
* = called active by the depositor; nt = not tested or not shown; ! = repeats disagree. Rows were chosen to be rich in hits. Some 2.8% of all compounds tested hit in one or more screens of this group.

SMILES	dFosB act	PvdQ acylase	FGF22 binding	PglD inh	CDK5 inh	SIRT5 block
C[C@@H]1CN([C@@H](C)CO)S(=O)(=O)c2ccc(-c3cccnc3)cc2O[C@@H]1CN(C)C(=O)C1CCCCC1	nt	nt	0	-1	nt	-1
N#C[C@H]1[C@H](c2ccccc2-c2ccccc2F)[C@@H](CO)N1C(=O)Cc1ccccc1	nt	nt	0	nt	nt	18*
O=C(Cc1cccnc1)N[C@H]1CC[C@H](CCn2cc(Cc3ccccc3)nn2)O[C@@H]1CO	nt	nt	0	-7	nt	1
COc1ccccc1NC(=O)CSc1ccc(-c2ccccn2)nn1	-6	4	0	5	0	-1
CCC1CCCCN1CCCNC(=O)Cn1cnc2sc(C)c(S(=O)(=O)N3CCC(C)CC3)c2c1=O (configuration not stated)	5	-13	0	-3	-2	17*
O=C(c1ccccc1[N+](=O)[O-])N1CCc2ccccc2C1	1	-10	nt	-9	0	nt
Cc1nn(C)c(C)c1CNC(=O)Nc1cccc(Cl)c1	-1	3	43*	nt	2	-4
O=C(COC(=O)c1ccc(S(=O)(=O)Nc2ccccc2)cc1)NCCC1=CCCCC1	-17	-11	44*	nt	0	-4
Cc1cc([N+](=O)[O-])ccc1NC(=O)C[n+]1ccc(N(C)C)cc1	1	-9	43*	nt	-1	0
CCCCN(CCCC)Cc1ccc(C(=O)NN)o1	4	-19	44*	4	-5	0
O=C(N[C@@H]1CC[C@H](CCNC(=O)C2CC2)O[C@@H]1CO)c1ccncc1	nt	nt	0	-1	nt	6
CC(=O)c1ccc(N(CC(=O)NC2CCCC2)C(=O)c2csnn2)cc1	-1	3	44*	-1	-1	-5
O=C(CC1S/C(=N/N=C/c2cccnc2)NC1=O)Nc1ccccc1 (configuration not stated)	2	-3	0	0	0	-2
C[C@H]1CN([C@@H](C)CO)C(=O)c2cc(NS(=O)(=O)c3cn(C)cn3)ccc2O[C@H]1CN(C)C(=O)NC1CCCCC1	nt	nt	0	1	nt	-4
O=C(Oc1ccc(Br)cc1)c1n[nH]c(=O)c2ccccc12	11	-1	43*	nt	-4	1
COC(C(=O)N/N=C(\C)c1ccc(C)cc1)c1ccccc1 (configuration not stated)	-6	12	0	8	1	-3
CCN(CC)S(=O)(=O)c1ccc(NC(=S)NC(=O)CC(C)C)cc1	-17	-5	0	nt	-2	33*
O=C(COC(=O)C1CC1)Nc1ncc(Cl)cc1Cl	-2	-7	0	nt	-3	2
CCN(CC)C(=O)C1=C(C)N(Cc2ccccc2)C(=O)C(CC(=O)NC2CCCCC2)C1 (configuration not stated)	nt	nt	44*	1	nt	nt
O=C(C[C@H]1C=C[C@H](NC(=O)c2cccnc2)[C@@H](CO)O1)NCc1ccc(Cl)c(Cl)c1	nt	nt	0	23	nt	12
O=C(O)CC1S/C(=N/N=C/C2CC=CCC2)NC1=O (configuration not stated)	8	-10	0	nt	1	112*
CCCCCOc1ccc(NC(=O)C(=O)NCCCn2ccnc2)cc1	12	-19	nt	1	-2	nt
CCOC(=O)c1ccc(S(=O)(=O)NC2CC2)cc1	-6	-14	0	14	-1	2
CCS(=O)(=O)N1CCCCN2[C@H](CO)[C@H](c3ccc(-c4ccc(C(=O)N(C)C)cc4)cc3)[C@@H]2C1	nt	nt	0	3	nt	8
CC(C)CC#Cc1ccc2c(c1)O[C@@H](CN(C)Cc1cccc(F)c1)[C@H](C)CN([C@H](C)CO)S2(=O)=O	nt	nt	0	3	nt	16*
SMILES	dFosB act	PvdQ acylase	FGF22 binding	PglD inh	CDK5 inh	SIRT5 block
C[C@@H]1CN([C@@H](C)CO)C(=O)c2cc(NS(=O)(=O)c3cccs3)ccc2O[C@@H](C)CCCCO[C@@H]1CN(C)Cc1ccc(C(=O)O)cc1	nt	nt	0	-2	nt	1
O=C(Cc1ccccn1)N1CC2(C1)[C@@H](c1ccccc1)[C@@H](CO)N2C(=O)c1cccnc1	nt	nt	0	nt	nt	-6
Cn1c(CNC(=O)c2ccco2)nnc1SCC(=O)Nc1c(F)cc(F)cc1Br	2	-4	44*	nt	-2	-1
COc1ccc(NC(=O)N2CC(=O)N3[C@H](C2)[C@H](c2ccc(C#CCC4CCCC4)cc2)[C@@H]3CO)cc1	nt	nt	nt	nt	nt	15*
N#CCc1c(C#N)c(N)nc(Nc2ccccc2)c1C#N	3	-10	0	-1	2	17*
COc1cccc(S(=O)(=O)N(C)C[C@@H]2Oc3cc(C4=CCCC4)ccc3S(=O)(=O)N([C@@H](C)CO)C[C@@H]2C)c1	nt	nt	0	0	nt	15
CS(=O)(=O)N1[C@H](CO)[C@H](c2ccccc2)C12CN(C(=O)c1ccccc1F)C2	nt	nt	0	nt	nt	-4
C[C@H](CO)N1C[C@H](C)[C@@H](CN(C)Cc2ccccc2)Oc2ccc(NC(=O)Nc3ccc(F)cc3)cc2C1=O	nt	nt	0	3	nt	0
CN1C(=O)c2cc(NC(=O)NC3CCCC3)ccc2OC[C@H]2O[C@H](CC(=O)O)CC[C@H]21	nt	nt	0	2	nt	-6
Cc1ccc(S(=O)(=O)N2CC[C@@H]3[C@H]2c2cc(Br)ccc2N[C@@H]3CO)cc1	nt	nt	0	-2	nt	15*
Cc1ccc(C(=O)N/N=C\C=C\c2ccc(Br)cc2)cn1	3	4	43*	nt	-3	-3
O=C(C[C@@H]1C[C@H]2c3cc(NC(=O)Nc4ccc(C(F)(F)F)cc4)ccc3O[C@H]2[C@H](CO)O1)NCc1ccc(Cl)cc1	nt	nt	0	-4	nt	7
Cc1nc(SCCOc2ccccc2)[nH]c(=O)c1Cc1ccccc1	-5	3	43*	nt	2	-7
CCc1ccc(S(=O)(=O)Nc2cccc(-c3ccc4nncn4n3)c2)s1	4	13	43*	nt	1	4
CS(=O)(=O)Nc1ccc2c(c1)[C@@H]1C[C@@H](CC(=O)NCc3ccccc3F)O[C@@H](CO)[C@@H]1O2	nt	nt	0	2	nt	-2
O=C(/C=C/c1ccc(Br)o1)OCc1nc2ccsc2c(=O)[nH]1	-18	-6	nt	7	0	25*
C[C@@H]1CN([C@@H](C)CO)C(=O)c2c(c3ccccc3n2C)-c2ccccc2CO[C@@H]1CN(C)Cc1ccc(-c2ccccc2)cc1	nt	nt	nt	nt	nt	17*
COc1cc(CC(NC(C)=O)C(=O)NC2CCN(C(=O)Nc3ccccc3C)CC2)cc(OC)c1 (configuration not stated)	-8	-10	0	3	-1	17*
O=C(CSc1nnc(Cc2cc(=O)[nH]c(=O)[nH]2)n1-c1ccccc1)N1CCCc2ccccc21	-5	7	nt	3	0	nt
COc1ccc(S(=O)(=O)N(C)C[C@@H]2OCCCC[C@@H](C)Oc3ccc(NS(=O)(=O)c4ccc(F)cc4)cc3C(=O)N([C@@H](C)CO)C[C@@H]2C)cc1	nt	nt	1	1	nt	20*
Clc1ccc(C2=NNC(=NCC3CCCO3)SC2)cc1 (configuration not stated)	-3	-4	43*	nt	1	1
